Assay results reported in PubChem BioAssay AID372 (MTDP, 2006).
Among all 100,000 compounds or so, about 770 (0.77%) were called active. Rule as the data show it: active = inhibition above about 50%; inactive = the rest. For the sample, actives were picked, then their nearest neighbours and some compounds at random.

What follows are compounds tested against Gag-Pol polyprotein (Human immunodeficiency virus type 1 group M subtype B (isolate HXB2)) (UniProt P04585) (assay: RNase H inhibition, HIV 1 Gag Pol polyprotein, FRET biochemical assay, screening (AID 372)). Conditions: HIV-1 RT RNase H, FRET RNA/DNA substrate fluorescence; at 10 µM; active compounds read high.
`CCc1ccc(-c2nc3cc(NC(=O)c4ccc(C)c([N+](=O)[O-])c4)ccc3o2)cc1` was tested, and the inhibition was 35% (inactive).
With `COc1ccc2c(c1)-c1c(ssc1=S)C(C)(C)N2C(=O)/C=C/c1ccc(OC)c(OC)c1` the inhibition was 27% (inactive).
In the case of `O=C(NC(=S)Nc1ccc(Cl)cn1)c1cccc(F)c1`, the inhibition is reported as 13% (inactive).
With `CC1=C(C(=O)OCCc2ccccc2)C(c2ccccc2Br)C2=C(CC(c3ccccc3)CC2=O)N1` (configuration not stated) the inhibition was 26% (inactive).
For `CC(C)(C)C1=CC(C(C)(C)C)=C([N+](=O)[O-])C(=O)C1=O`, the inhibition was 6% (inactive).
`Cc1ccc2nc(-c3ccc(NC(=O)/C=C/c4ccco4)cc3)oc2c1` was tested, and the inhibition was 11% (inactive).
`CCOC(=O)C1=C(O)/C(=C/c2ccc(Br)cc2)SC1=Nc1ccccc1` was tested, and the inhibition was 5% (inactive).
For `O=C(Nc1nc2ccc3ccccc3c2s1)c1ccc(Cl)cc1`, the inhibition was 54% (active).
For `Cc1ccc(-n2c(C)cc(/C=C3/SC(=S)NC3=O)c2C)cc1`, the inhibition was 5% (inactive).
For `Cc1ccc(N2NC(=O)/C(=C/c3ccc(Br)cc3)C2=O)cc1C`, the inhibition was 15% (inactive).
`COc1cc(/C=C2\SC(=S)N(CCCCCCCCCCC(=O)O)C2=O)ccc1O` was tested, and the inhibition was 23% (inactive).
`CCN(CC)CCCCCCOc1ccccc1OC` was tested, and the inhibition was 8% (inactive).
With `Cc1cc(/C=C2\NC(=O)NC2=O)c(C)n1-c1cccc([N+](=O)[O-])c1` the inhibition was 29% (inactive).
For `COc1cc(/C=C2\SC(=Nc3ccc(C)c(Cl)c3)NC2=O)ccc1C`, the inhibition was 56% (active).
For `Cc1cc2nc(-c3ccc(NC(=O)c4cccnc4)cc3O)oc2cc1C`, the inhibition was 12% (inactive).
For `c1ccc(CNc2nc(-c3ccccc3)[n+](-c3ccccc3)s2)cc1`, the inhibition was 52% (active).
In the case of `c1ccc(CN2CCN(Cc3ccncc3)CC2)nc1`, the inhibition is reported as 3% (inactive).
With `CCOc1ccc(NC(=S)NC(=O)c2ccccc2)c([N+](=O)[O-])c1` the inhibition was 11% (inactive).
In the case of `COc1ccc(C(=O)NC(=S)Nc2nc(-c3cccc([N+](=O)[O-])c3)cs2)cc1Cl`, the inhibition is reported as 54% (active).
`Cn1c(=O)c2c(nc(Sc3nc4ccccc4n3Cc3ccccc3)n2C)n(C)c1=O` was tested, and the inhibition was 0% (inactive).
`O=C(Nc1ccc(S(=O)(=O)N2CCCCCC2)cc1)c1ccc(Cl)cc1Cl` was tested, and the inhibition was 8% (inactive).
With `CCOC(=O)C1=C(C)N=c2s/c(=C\c3ccc(-c4ccc(Cl)cc4Cl)o3)c(=O)n2C1c1ccc(C)cc1` (configuration not stated) the inhibition was 5% (inactive).
For `Cc1nn(CC(=O)Nc2ccc(Cl)cc2Cl)c(C)c1[N+](=O)[O-]`, the inhibition was 0% (inactive).
In the case of `CC(=O)N(C)c1ccc(NC(=O)/C=C/c2ccccc2)cc1`, the inhibition is reported as 9% (inactive).
`CC1=NN(c2nc(-c3ccc(F)cc3)cs2)C(=O)/C1=C\c1ccc(O)cc1` was tested, and the inhibition was 45% (inactive).
With `Cn1ccnc1SCC(=O)n1c2c(c3ccccc31)CCCC2` the inhibition was 0% (inactive).
`Cc1nc2cc(-c3ccc(I)cc3)[nH]n2c(=O)c1C` was tested, and the inhibition was 0% (inactive).
With `CC(=O)Oc1ccc(C(=O)Nc2cccc(C(=O)O)c2C)cc1` the inhibition was 55% (active).
For `Cc1ccc(C(C)C)c(OCC(=O)Nc2cccc(Cl)c2C)c1`, the inhibition was 15% (inactive).
In the case of `O=C1NC(=O)N(c2ccccc2)C(=O)/C1=C/c1cccn1-c1ccc(Br)cc1`, the inhibition is reported as 29% (inactive).
`O=S(=O)(Nc1cccc(I)c1)c1ccc2ccccc2c1` was tested, and the inhibition was 52% (active).
In the case of `Cc1ccc2oc(-c3ccc(NC(=O)COc4ccc(Cl)cc4)cc3)nc2c1`, the inhibition is reported as 28% (inactive).
In the case of `O=S(=O)(Nc1ccc(F)cc1F)c1ccc2ccccc2c1`, the inhibition is reported as 15% (inactive).
`COc1ccc(C(=O)/C=C/NCC(=O)c2ccccc2)cc1` was tested, and the inhibition was 19% (inactive).
With `N#CC1=C(N)OC2=C(C(=O)CC(c3ccccc3)C2)C1c1cccc(F)c1` (configuration not stated) the inhibition was 11% (inactive).
With `CCCCOC(=O)c1ccc(NC(=O)COc2ccccc2Br)cc1` the inhibition was 15% (inactive).
In the case of `O=C(CCCN1C(=O)c2cccc3cccc(c23)C1=O)OCc1ccc2c(c1)OCO2`, the inhibition is reported as 31% (inactive).
`COc1ccccc1CNc1cccc(F)c1` was tested, and the inhibition was 0% (inactive).
For `Cc1ccnc(NC(=O)c2cc(-c3ccc(C)c(C)c3)nc3ccccc23)c1`, the inhibition was 4% (inactive).
In the case of `O=C1C=CC(=O)N1c1cccc(Cl)c1`, the inhibition is reported as 19% (inactive).
`CCCOc1ccccc1/C=C1/SC(N2CCN(c3ccc(Cl)cc3)CC2)=NC1=O` was tested, and the inhibition was 12% (inactive).
For `Cc1cccc2c(N=NC(=O)COc3cccc(Br)c3)c(O)n(C)c12`, the inhibition was 20% (inactive).
With `CCN(CC)c1ccc2cc(-c3nnc(NCc4ccc(F)cc4)s3)c(=O)oc2c1` the inhibition was 0% (inactive).
`C=CCN1C(=O)/C(=C\c2ccc(-c3ccc(C(=O)OCC)cc3)o2)C(=O)NC1=S` was tested, and the inhibition was 45% (inactive).
In the case of `CCOC(=O)c1c(NC(=O)Cc2ccccc2)sc(C)c1C`, the inhibition is reported as 0% (inactive).
In the case of `Cc1ccc(/C(O)=C2/C(=O)C(=O)N(c3ccccc3)C2c2ccc([N+](=O)[O-])cc2)cc1` (configuration not stated), the inhibition is reported as 0% (inactive).
For `COc1ccc(C(=O)NC(=S)Nc2ccc(-c3nc4ccc(C)cc4o3)cc2)cc1Br`, the inhibition was 60% (active).
With `Cc1ccc(Cl)cc1NC(=O)CN(CCc1ccccc1)S(=O)(=O)c1ccccc1` the inhibition was 16% (inactive).
In the case of `C/C(=N\Nc1cc(-c2ccccc2)nc(-c2ccccc2)n1)c1ccc([N+](=O)[O-])cc1`, the inhibition is reported as 3% (inactive).
For `O=C(Cn1cc(/C=C2/C(=O)NC(=S)N(c3cccc(Cl)c3)C2=O)c2ccccc21)Nc1ccccc1`, the inhibition was 55% (active).
`Cc1cc2nn(-c3ccccc3)nc2cc1NC(=O)c1ccc([N+](=O)[O-])cc1Cl` was tested, and the inhibition was 22% (inactive).
`CCOC(=O)c1[nH]c(C)c(C(=O)N/N=C/c2ccc(-c3ccc(Cl)cc3)o2)c1C` was tested, and the inhibition was 18% (inactive).
In the case of `CC(C)(C)c1ccc(C(=O)Nc2ccc(NC(=O)c3sc4ccccc4c3Cl)cc2)cc1`, the inhibition is reported as 24% (inactive).
For `CN(c1ccc(C(=O)N2CCN(c3ccccc3)CC2)cc1)S(=O)(=O)c1ccccc1`, the inhibition was 6% (inactive).
In the case of `CCOC(=O)C1=C(C)N=c2s/c(=C/c3ccc(-c4cccc(C(F)(F)F)c4)o3)c(=O)n2C1c1cccs1` (configuration not stated), the inhibition is reported as 6% (inactive).
For `O=C1NC(=O)C(=Cc2cccn2-c2ccccc2)C(=O)N1`, the inhibition was 29% (inactive).
In the case of `COc1ccc(-c2csc(N3N=C(c4ccc(Cl)cc4)CC3c3ccc(OC)c(OC)c3)n2)cc1F` (configuration not stated), the inhibition is reported as 3% (inactive).
`Cc1ccc(N2C(=O)c3ccccc3C2=O)cc1C` was tested, and the inhibition was 5% (inactive).
`O=C(NC(=S)Nc1ccc(S(=O)(=O)Nc2nccs2)cc1)c1sc2ccccc2c1Cl` was tested, and the inhibition was 70% (active).
`O=C1C(Cl)=CC(=NS(=O)(=O)c2ccc(Cl)cc2)C=C1Cl` was tested, and the inhibition was 28% (inactive).
`CC1(C)CC(=O)c2cc(C(=O)NCc3ccccc3)c(=O)n(-c3ccccc3)c2C1` was tested, and the inhibition was 15% (inactive).
For `O=C(COc1ccccc1Cl)Nc1cccc(NC(=O)c2ccccc2)c1`, the inhibition was 6% (inactive).
With `C=CCN1C(=O)C(O)=C(C(C)=O)C1c1ccc(Br)cc1` (configuration not stated) the inhibition was 8% (inactive).
In the case of `Cc1cc(=O)[nH]c(N/N=C/c2cccnc2)n1`, the inhibition is reported as 0% (inactive).
For `Oc1ccccc1N=Cc1c(O)c(I)cc2oc3c(c12)CCCC3`, the inhibition was 14% (inactive).
With `Cc1ccnc(NC(=O)c2ccc(OCC(C)C)cc2)c1` the inhibition was 0% (inactive).
In the case of `CCN(CC)C(=O)c1sc(NC(=O)c2cc(Cl)ccc2OC)c(C#N)c1C`, the inhibition is reported as 7% (inactive).
`COc1ccc(NC(=O)c2ccc(-c3ccccc3)cc2)cc1` was tested, and the inhibition was 8% (inactive).
With `Cc1cccc(C2C(=O)c3ccccc3C2=O)c1C` the inhibition was 13% (inactive).
In the case of `CN1C(=O)NC(=O)/C(=C/c2ccc(-c3cc([N+](=O)[O-])ccc3Cl)o2)C1=O`, the inhibition is reported as 20% (inactive).
In the case of `COc1cccc2cc(C(C)=O)c(=O)oc12`, the inhibition is reported as 3% (inactive).
In the case of `COc1cccc(NC(=O)c2ccc(CN(c3ccc(C)c(C)c3)S(C)(=O)=O)cc2)c1`, the inhibition is reported as 3% (inactive).
`C=C(C)COc1ccc2oc(-c3ccccc3)c(C(=O)OCC)c2c1` was tested, and the inhibition was 0% (inactive).
`Br/C(=C\c1ccccc1)C1Nc2cccc3cccc(c23)N1` was tested, and the inhibition was 21% (inactive).
`Cc1ccc(S(=O)(=O)N2CCC(CN3C(=O)c4cccc5cccc(c45)C3=O)CC2)cc1` was tested, and the inhibition was 25% (inactive).
`COc1ccc(-c2noc(-c3cccc(I)c3)n2)cc1` was tested, and the inhibition was 22% (inactive).
With `O=C(N/N=C/c1ccc(Cl)c([N+](=O)[O-])c1)c1ccc(O)c(O)c1` the inhibition was 53% (active).
`CC(=O)N(C1=C(Cl)C(=O)c2ccccc2C1=O)c1ccc(Br)cc1` was tested, and the inhibition was 69% (active).
In the case of `CCN(CC)CCOc1ccccc1C`, the inhibition is reported as 3% (inactive).
With `CCOC(=O)c1c(NC(=O)Cc2ccc(OC)cc2)sc2c1CCN(C(=O)OCC)C2` the inhibition was 50% (active).
In the case of `CCOC(=O)CNC(=O)c1ccc([N+](=O)[O-])cc1`, the inhibition is reported as 4% (inactive).
With `CC1CC(=O)C2=C(C1)OC(N)=C(C#N)C2c1ccc(C(F)(F)F)cc1` (configuration not stated) the inhibition was 2% (inactive).
For `CCOC(=O)c1c(NC(C)=O)sc2c1CCc1ccccc1-2`, the inhibition was 1% (inactive).
In the case of `O=C1NC(=O)C(=Cc2cccn2-c2ccc(Cl)cc2)C(=O)N1`, the inhibition is reported as 57% (active).
With `COc1ccccc1NC(=O)CN(c1ccc(Cl)cc1Cl)S(=O)(=O)c1ccccc1` the inhibition was 13% (inactive).
In the case of `O=C(Nc1ccc2oc(-c3c(F)c(F)c(F)c(F)c3F)nc2c1)c1ccc(F)cc1`, the inhibition is reported as 13% (inactive).
With `O=C(O)c1ccc(C(=O)Nc2ccccc2Oc2ccccc2)c(C(=O)O)c1` the inhibition was 6% (inactive).
For `COc1ccc(-c2nc3cc(NC(=S)NC(=O)c4ccccc4C)ccc3o2)cc1`, the inhibition was 7% (inactive).
For `Cc1cccc2c1[nH]c1nc(N/N=C\c3ccc(O)c(O)c3)nnc12`, the inhibition was 54% (active).
`COc1ccc(C(=O)NC(=S)Nc2ccc(-c3nc4ccc(C)cc4o3)cc2)cc1` was tested, and the inhibition was 12% (inactive).
For `CCN(CC)c1ccc(N2C(=O)/C(=C\c3ccc(C)o3)SC2=S)cc1`, the inhibition was 3% (inactive).
With `N#C/C(=C\c1ccccc1)C(=O)Nc1ccccc1Br` the inhibition was 9% (inactive).
